Experimental data published in PubChem BioAssay AID1159580 (chemical genetic matrix, 2015).
Several values for one entry are separate records, joined by “and”; a condition that tells them apart may be missing. Equal values may be shown once. Among all 5,500 compounds or so, about 2,000 (36%) were called active. Roughly 18% stayed inconclusive and do not appear here. No stated cut-off is given here; in the data, active means normalized growth mostly below about 0.91 (no sharp cut-off); inconclusive means no clear call, values can overlap the other calls; inactive means mostly above about 0.92. This is one part of the list.

Assay: chemical genetic growth profiling, strain panel (AID 1159580);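 further: tested at 20 µM; growth read once vehicle control cultures reached saturation at 30 °C; 1 = growth at the plate median or of vehicle wells; lower values mean less growth of the strain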
Settings: S. cerevisiae deletion strains, growth OD
[1] = locus YAL013W, strain DEP1, active compounds read low
[2] = locus YBR229C, strain ROT2, active compounds read low
[3] = locus YDL101C, strain DUN1, active compounds read low
[4] = locus YDR150W, strain NUM1, active compounds read low
[5] = locus YEL061C, strain CIN8, active compounds read low
[6] = locus YGR078C, strain PAC10, active compounds read low
[7] = locus YHR030C, strain SLT2, active compounds read low
[8] = locus YJL187C, strain SWE1, active compounds read low
[9] = locus YJR043C, strain POL32, active compounds read low
[10] = locus YJR075W, strain HOC1, active compounds read low
[11] = locus YLR039C, strain RIC1, active compounds read low
[12] = locus YLR262C, strain YPT6, active compounds read low
[13] = locus YNL322C, strain KRE1, active compounds read low
[14] = locus YOL006C, strain TOP1, active compounds read low
[15] = locus YPL241C, strain CIN2, active compounds read low

Measured: normalized growth

O=[N+]([O-])c1ccc(SC2=NCCN2)c(Cl)c1
inactive: [1] 0.994 | [2] 1 | [3] 0.987 | [4] 0.985 | [5] 0.978 | [6] 0.987 | [7] 1.03 | locus YHR087W, strain rtc3, active compounds read low 1.01 | [8] 0.98 | [9] 0.964 | [10] 0.952 | locus YKL190W, strain CNB1, active compounds read low 0.994 | [11] 1 | locus YLR058C, strain SHM2 (second series), active compounds read low 0.992 | locus YLR085C, strain ARP6, active compounds read low 0.965 | [12] 1 | locus YML094W, strain GIM5, active compounds read low 0.972 | locus YMR219W, strain ESC1, active compounds read low 0.977 | locus YMR263W, strain SAP30, active compounds read low 1.01 | locus YNL153C, strain GIM3, active compounds read low 1.02 | locus YNL298W, strain CLA4 (second series), active compounds read low 1.03 | [13] 0.984 | locus YNR030W, strain Alg12, active compounds read low 0.995 | [14] 1 | locus YPL055C, strain LGE1, active compounds read low 1.03 | [15] 0.985 | locus YPR135W, strain CTF4, active compounds read low 1.09

CC(=O)Nc1cc([As](=O)(O)O)ccc1O
inactive: [1] 0.996 | locus YAL021C, strain ccr4, active compounds read low 1.01 | locus YAL026C, strain drs2, active compounds read low 1.01 | locus YAL030W, strain snc1, active compounds read low 1.01 | locus YBL061C, strain skt5, active compounds read low 1 | locus YBR009C, strain hhf1, active compounds read low 1.01 | locus YBR021W, strain FUR4, active compounds read low 1.05 | locus YBR023C, strain chs3, active compounds read low 1.01 | locus YBR171W, strain sec66, active compounds read low 1.01 | [2] 1.01 | locus YBR231C, strain swc5, active compounds read low 1.01 | locus YBR279W, strain paf1, active compounds read low 0.999 | locus YCL011C, strain gbp2, active compounds read low 1.02 | locus YCL016C, strain dcc1, active compounds read low 0.994 | locus YCL029C, strain bik1, active compounds read low 0.981 | locus YCL061C, strain MRC1, active compounds read low 0.995 | locus YCL069W, strain vba3, active compounds read low 1.01 | locus YCR088W, strain abp1, active compounds read low 1.01 | locus YDL005C, strain med2, active compounds read low 1 | locus YDL035C, strain GPR1, active compounds read low 0.999 | locus YDL040C, strain nat1, active compounds read low 1.01 | locus YDL074C, strain BRE1, active compounds read low 0.936 | [3] 0.992 | locus YDL185W, strain tfp1, active compounds read low 0.945 | locus YDL192W, strain arf1, active compounds read low 0.994 | locus YDR001C, strain nth1, active compounds read low 1.02 | locus YDR069C, strain doa4, active compounds read low 1.01 | locus YDR101C, strain arx1, active compounds read low 0.936 | locus YDR137W, strain rgp1, active compounds read low 1.01 | [4] 0.997 | locus YDR159W, strain sac3, active compounds read low 0.988 | locus YDR162C, strain NBP2, active compounds read low 0.996 | locus YDR195W, strain ref2 0.995 | locus YDR297W, strain sur2, active compounds read low 1.01 | locus YDR318W, strain mcm21, active compounds read low 1 | locus YDR334W, strain swr1, active compounds read low 1.02 | locus YDR335W, strain msn5, active compounds read low 1.01 | locus YDR388W, active compounds read low 0.997 | locus YDR392W, strain spt3, active compounds read low 0.905 | locus YDR502C, strain sam2, active compounds read low 1.02 | locus YEL003W, strain gim4, active compounds read low 1.01 | locus YEL037C, strain rad23, active compounds read low 1.01 | locus YEL061C, strain CIN8 (second series), active compounds read low 1.02 | [5] 1 | locus YER015W, strain faa2, active compounds read low 0.998 | locus YER016W, strain bim1, active compounds read low 1.01 | locus YER110C, active compounds read low 0.983 | locus YER111C, strain swi4, active compounds read low 1 | locus YER155C, strain BEM2 (second series), active compounds read low 0.982 | locus YER155C, strain BEM2, active compounds read low 1.01 | locus YER167W, strain BCK2, active compounds read low 0.996 | locus YFR010W, strain ubp6, active compounds read low 1.03 | locus YGL078C, strain dbp3, active compounds read low 0.985 | locus YGL086W, strain mad1, active compounds read low 0.996 | locus YGL167C, strain pmr1, active compounds read low 1.01 | locus YGL173C, strain kem1, active compounds read low 1.01 | locus YGL227W, strain vid30, active compounds read low 1.01 | locus YGL240W, strain doc1, active compounds read low 0.978 | locus YGL248W, strain PDE1, active compounds read low 1.01 | locus YGL253W, strain hxk2, active compounds read low 1.02 | [6] 1 | locus YGR135W, strain pre9, active compounds read low 1.01 | locus YGR252W, strain gcn5, active compounds read low 1.11 | locus YHR013C, strain ard1, active compounds read low 0.997 | locus YHR027C, strain rpn1, active compounds read low 1.02 | [7] 0.981 and 1.03 | locus YHR079C, strain IRE1 (second series), active compounds read low 0.983 | locus YHR079C, strain IRE1, active compounds read low 1.01 | locus YHR094C, strain hxt1, active compounds read low 0.996 | locus YHR129C, strain ARP1, active compounds read low 0.985 | locus YHR142W, strain chs7, active compounds read low 1.03 | locus YHR200W, strain rpn10, active compounds read low 0.991 | locus YIL066C, strain RNR3, active compounds read low 0.998 | locus YIL073C, strain SPO22, active compounds read low 0.99 | locus YIL125W, strain kgd1, active compounds read low 0.985 | locus YIR030C, strain dcg1, active compounds read low 0.992 | locus YJL092W, strain hpr5, active compounds read low 1 | locus YJL095W, strain BCK1 (second series), active compounds read low 1.03 | locus YJL095W, strain BCK1, active compounds read low 1.03 and 1.02 | locus YJL115W, strain asf1, active compounds read low 1.01 | locus YJL129C, strain trk1, active compounds read low 1.01 | locus YJL134W, strain LCB3, active compounds read low 0.997 | locus YJL154C, strain vps35, active compounds read low 1.01 | locus YJL164C, strain tpk1, active compounds read low 1 | locus YJL166W, strain qcr8, active compounds read low 0.999 | locus YJL168C, strain set2, active compounds read low 0.932 | locus YJL187C, strain SWE1 (second series), active compounds read low 0.995 | [8] 1.04 | [9] 0.997 | locus YJR066W, strain TOR1, active compounds read low 0.961 | [10] 0.983 | locus YKL009W, strain mrt4, active compounds read low 0.956 | locus YKL068W, active compounds read low 0.986 | locus YKL085W, strain MDH1 (second series), active compounds read low 0.982 | locus YKL085W, strain MDH1, active compounds read low 0.982 | locus YKL160W, strain elf1, active compounds read low 0.981 | locus YKR001C, strain vps1, active compounds read low 0.999 | locus YKR026C, strain gcn3, active compounds read low 1 | locus YKR091W, strain srl3, active compounds read low 1.01 | locus YLL001W, strain dnm1, active compounds read low 0.99 | locus YLL026W, active compounds read low 1 | locus YLL041C, strain sdh2, active compounds read low 1 | locus YLR027C, strain aat2, active compounds read low 1 | [11] 1.01 | locus YLR058C, strain SHM2, active compounds read low 0.994 | locus YLR102C, strain apc9, active compounds read low 0.984 | locus YLR113W, strain HOG1, active compounds read low 1.01 | locus YLR221C, strain rsa3, active compounds read low 1.02 | locus YLR258W, strain gsy2, active compounds read low 0.998 | locus YLR262C, strain YPT6 (second series), active compounds read low 0.999 | [12] 1.01 | locus YLR268W, strain sec22, active compounds read low 0.964 | locus YLR320W, strain mms22, active compounds read low 0.995 | locus YLR330W, strain CHS5, active compounds read low 1 | locus YLR342W, strain FKS1 (second series), active compounds read low 1.01 | locus YLR342W, strain FKS1, active compounds read low 1.01 | locus YLR357W, strain rsc2, active compounds read low 1 | locus YLR370C, strain arc18, active compounds read low 1.01 | locus YLR371W, strain rom2, active compounds read low 0.984 | locus YLR384C, strain iki3, active compounds read low 0.998 | locus YLR418C, strain cdc73, active compounds read low 0.997 | locus YML016C, strain PPZ1, active compounds read low 0.995 | locus YML032C, strain rad52, active compounds read low 1.03 | locus YML120C, strain ndi1, active compounds read low 1.01 | locus YML124C, strain tub3, active compounds read low 0.981 | locus YMR058W, strain fet3, active compounds read low 1.01 | locus YMR078C, strain ctf18, active compounds read low 0.976 | locus YMR125W, strain sto1, active compounds read low 1 | locus YMR129W, active compounds read low 1.01 | locus YMR205C, strain PFK2, active compounds read low 0.994 | locus YMR223W, strain ubp8, active compounds read low 1.01 | locus YMR231W, strain pep5, active compounds read low 0.996 | locus YMR307W, strain GAS1, active compounds read low 1.17 | locus YNL067W, strain RPL9B, active compounds read low 0.983 | locus YNL071W, strain lat1, active compounds read low 1.01 | locus YNL183C, strain NPR1, active compounds read low 0.973 | locus YNL209W, strain ssb2, active compounds read low 1.01 | locus YNL233W, strain BNI4, active compounds read low 1.01 | locus YNL248C, strain rpa49, active compounds read low 0.987 | locus YNL250W, strain rad50, active compounds read low 0.976 | locus YNL271C, strain bni1, active compounds read low 0.983 | locus YNL298W, strain CLA4, active compounds read low 1 | locus YNL307C, strain MCK1, active compounds read low 0.981 | locus YNL322C, strain KRE1 (second series), active compounds read low 0.992 | [13] 1 | locus YNR049C, strain mso1, active compounds read low 1.01 | locus YNR052C, strain pop2, active compounds read low 1 | [14] 0.999 | locus YOL012C, strain htz1 0.886 | locus YOL147C, strain pex11, active compounds read low 0.995 | locus YOR001W, strain rrp6, active compounds read low 0.989 | locus YOR061W, strain CKA2, active compounds read low 0.993 | locus YOR069W, strain VPS5, active compounds read low 0.998 | locus YOR070C, strain gyp1, active compounds read low 1 | locus YOR080W, strain dia2, active compounds read low 1 | locus YOR083W, strain WHI5, active compounds read low 0.978 | locus YOR106W, strain vam3, active compounds read low 0.99 | locus YOR136W, strain idh2, active compounds read low 0.974 | locus YOR144C, strain elg1, active compounds read low 0.992 | locus YOR184W, strain ser1, active compounds read low 0.988 | locus YOR231W, strain MKK1, active compounds read low 1 | locus YOR265W, strain rbl2, active compounds read low 0.998 | locus YOR270C, strain vph1, active compounds read low 1.05 | locus YOR290C, strain snf2, active compounds read low 0.993 | locus YOR316C, strain cot1, active compounds read low 0.985 | locus YPL051W, strain arl3, active compounds read low 1 | locus YPL078C, strain atp4, active compounds read low 0.982 | locus YPL106C, strain sse1, active compounds read low 0.985 | locus YPL240C, strain hsp82, active compounds read low 0.998 | [15] 1 | locus YPL256C, strain CLN2, active compounds read low 1.03 | locus YPR119W, strain clb2, active compounds read low 0.983 | locus YPR141C, strain kar3, active compounds read low 0.988 | locus YPR163C, strain tif3, active compounds read low 0.997 | locus YPR167C, strain met16, active compounds read low 0.994 | strain wtn01, active compounds read low 0.964
